Most compounds without a hit are left out; they make up all but 1.6% or so of the library.
KCNQ2 pot – enhances the rat KCNQ2 potassium channel; actives 0.54% (n = 310,000); B-score at 10 µM; CHO-K1 KCNQ2, FluxOR thallium flux fluorescence; active compounds read high; O88943;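 active = fluorescence ratio B-score at least 3 SD of library B-scores, with initial fluorescence B-score within 3 of them, cut at about 5.3 in these data; same plate scores as AID 2156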;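 also: B-score of peak minus minimum over baseline fluorescence ratio after K+ and Tl+ stimulus; positive B-score means potentiation of KCNQ2 with more thallium influx and brighter signal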
KCNQ2 block – inhibitors of rat KCNQ2 potassium channel; CHO-K1 KCNQ2, FluxOR thallium flux, 20 min; active compounds read low; B-score at 10 µM; actives 1.1% (n = 310,000); AID 2156;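 active = fluorescence ratio B-score at most minus 3 library SDs, with starting brightness B-score within 2 library SDs, cut at about -5.5 in these data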
Kir21 conf inh – confirmation of mouse Kir2.1 potassium channel inhibitors; shares compounds with KCNQ2 pot; Kir2.1-expressing cells, FluxOR thallium flux fluorescence; active compounds read low; AID 2032; Tl flux remaining, % of negative control (active compounds read low), % at 10 µM; actives 41% (n = 2,300);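 active = Primary-screen hit whose thallium flux fell at least 3 control SD below untreated wells in both duplicates, with normal baseline fluorescence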;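 also: 0% = blank wells without stimulus and 100% = stimulated no-compound controls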
HEK293 Tl flux – counter-screen for Kir2.1 inhibitors: effect in parental HEK293 cells | FluxOR thallium flux fluorescence; 0% = unstimulated blank wells | FluxOR signal as % of negative control (100 = no effect), % at 10 µM | shares compounds with KCNQ2 pot | actives 19% (n = 2,300);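 active = dye signal at least 3 control SD above or below untreated wells in both duplicates, raw fluorescence within 3, either direction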;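 also: percent is based on the flux ratio of peak minus minimum fluorescence over baseline F0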
CHO-K1 Tl ctr – counter-screen for KCNQ2 potentiators: effect in parental CHO-K1 cells. shares compounds with KCNQ2 pot. activity increase over 3SD of controls, % at 10 µM. FluxOR thallium flux fluorescence; zero = vehicle mean+3SD, 100% = vehicle-minus-blank window. actives 43% (n = 1,200);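 active = signal rise of at least 3 SD above the untreated control mean, in both duplicate wells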;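 also: counter screen of KCNQ2 potentiator hits so any rise reflects channel-independent effects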
KCNQ1 pot spec – selectivity of KCNQ2 potentiators: effect on human KCNQ1; activation over 3SD threshold, % at 10 µM; shares compounds with KCNQ2 pot; CHO KCNQ1 stable, FluxOR thallium flux fluorescence; beyond 3SD, as % of vehicle-control signal; AID 2283; actives 28% (n = 1,200);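 active = fluorescence ratio rise of at least 3 SD of vehicle wells above their mean, in both replicate wells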;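 also: 0% = vehicle mean plus 3 SD and 100% = vehicle minus unstimulated blank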
Target sequence (P51787 whole entry, looked up): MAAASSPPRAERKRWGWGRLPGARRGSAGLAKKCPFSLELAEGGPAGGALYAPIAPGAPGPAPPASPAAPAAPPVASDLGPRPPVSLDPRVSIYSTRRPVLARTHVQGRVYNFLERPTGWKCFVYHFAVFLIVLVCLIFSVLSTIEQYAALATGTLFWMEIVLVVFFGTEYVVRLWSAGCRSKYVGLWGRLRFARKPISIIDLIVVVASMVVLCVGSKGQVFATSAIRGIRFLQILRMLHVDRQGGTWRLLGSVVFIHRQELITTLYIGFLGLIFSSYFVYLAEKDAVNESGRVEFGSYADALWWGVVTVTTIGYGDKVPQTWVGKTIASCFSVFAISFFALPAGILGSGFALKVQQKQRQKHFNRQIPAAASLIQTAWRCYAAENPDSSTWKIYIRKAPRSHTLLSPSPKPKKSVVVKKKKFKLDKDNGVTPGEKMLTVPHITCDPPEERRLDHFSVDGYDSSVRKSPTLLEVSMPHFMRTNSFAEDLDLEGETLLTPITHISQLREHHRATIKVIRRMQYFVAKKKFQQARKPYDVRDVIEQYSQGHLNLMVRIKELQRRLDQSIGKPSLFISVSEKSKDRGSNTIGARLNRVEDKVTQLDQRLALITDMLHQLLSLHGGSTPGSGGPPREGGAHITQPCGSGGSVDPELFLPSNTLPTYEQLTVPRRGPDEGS
KCNQ2 pot confirm – confirmation of rat KCNQ2 potassium channel potentiators; CHO-KCNQ2 cells, FluxOR thallium flux fluorescence; shares compounds with KCNQ2 pot; actives 68% (n = 1,200); potentiation, less the hit threshold, % at 10 µM;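 active = fluorescence ratio rising 3 SD or more over the vehicle control mean in both replicates, plus primary screen hit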;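 also: peak minus minimum thallium fluorescence divided by baseline after K/Tl stimulus; 0% = vehicle mean plus 3 SD and 100% = vehicle minus unstimulated blank difference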
Kir2-1 sel – selectivity of KCNQ2 potentiators: effect on mouse Kir2.1; activity over 3SD threshold, % at 10 µM; HEK293 Kir2.1, FluxOR thallium flux fluorescence; shares compounds with KCNQ2 pot; actives 2% (n = 1,200);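 active = fluorescence ratio rise of at least 3 SD above the vehicle-control mean, seen in both replicates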;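 also: 0% = vehicle mean plus 3 SD and 100% = vehicle minus no-stimulus blank window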
KCNQ2 W236L MoA – potentiates the retigabine-insensitive rat KCNQ2 W236L mutant channel; shares compounds with KCNQ2 pot; CHO KCNQ2-W236L, automated patch clamp current; current increase over 3SD of negative controls (%), active compounds read high, % at 25 µM; actives 10% (n = 940); AID 2558;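 active = current increase at least 3 SD of the untreated controls above them in both duplicate recordings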
* marks the source's active call; other numbers are inactive results; i = inactive; . = no result shown.

SMILES	KCNQ2 pot	KCNQ2 block	Kir21 conf inh	HEK293 Tl flux	others
O=C(Nc1sc(-c2ccccc2)cc1C(=O)O)c1ccccc1	3.58	i	.	.
Cc1nc2ccccc2c(=O)n1/N=C/c1ccco1	.	i	.	.
COc1ccc(S(=O)(=O)NCCSC(C)(C)C)cc1Cl	.	i	.	.
CC1(C)CC(=O)C=C(NCCN2CCN(C(=O)Nc3ccc(Cl)c(Cl)c3)CC2)C1	0.05	i	.	.
OCCNCc1c(OCc2ccc(Cl)cc2)ccc2ccccc12	0.51	i	37.0%*	i
COc1ccc(-n2c(COc3ccc4ccccc4c3)nnc2SCC(=O)NCc2ccco2)cc1	1.05	i	.	.
OCOCCCn1c(C2CCCN2c2nc(-c3ccc(F)cc3)cs2)nc2cc(Cl)c(N3CCCCC3)cc21 (configuration not stated)	6.89*	i	i	i	CHO-K1 Tl ctr=57.5*;KCNQ1 pot spec=-17.8;KCNQ2 pot confirm=-4.0;Kir2-1 sel=-24.1
Cc1ccc(SCc2c(-c3ccccc3)nn(C)c2Cl)cc1	.	i	.	.
COCCn1c(-c2ccccc2)nc2oc3ccccc3c(=O)c2c1=O	0.57	i	.	.
N#C/C(=C/C=C/c1ccccc1)C(=O)Nc1ccccc1	.	i	.	.
CCOC(=O)c1cccc(Nc2ncnc3ccc(C)cc23)c1	1.71	i	52.5%*	i
CCN(c1nc(N)c(C(=O)N=C(N)N)nc1Cl)C(C)C	5.33*	i	41.5%*	i	CHO-K1 Tl ctr=9.8*;KCNQ1 pot spec=-9.2;KCNQ2 pot confirm=-2.2;Kir2-1 sel=-93.6;KCNQ2 W236L MoA=i
CCn1c(CCNC(=O)c2ccc(C)cc2)nnc1SCc1ccc(Cl)c(Cl)c1	.	i	.	.
CCNC(=S)NNC(=O)CCc1nc2cc(Cl)ccc2n(Cc2ccccc2)c1=O	0.23	i	.	.
Cc1ccccc1OCCCCn1c(CO)nc2ccccc21	0.83	i	.	.
O=C(c1c[nH]c(C(=O)C(Cl)(Cl)Cl)c1)c1ccc(F)cc1F	.	i	.	.
O=C(CC1CC2CCC1C2)NCc1cccs1 (configuration not stated)	5.35*	i	i	i	CHO-K1 Tl ctr=-18.4;KCNQ1 pot spec=26.6*;KCNQ2 pot confirm=12.7*;Kir2-1 sel=-35.5;KCNQ2 W236L MoA=i
COc1cccc(/C=N/NC(=O)CNC(=O)c2cccnc2)c1O	.	i	.	.
Cc1cc(OCC(=O)Nc2cccc(S(=O)(=O)NC3=NCCCCC3)c2)ccc1Cl	1.79	i	.	.
O=C(CSc1ccc(Cl)cc1)N1N=CCC1c1ccccc1 (configuration not stated)	.	i	66.5%*	i
CC(=O)N(CCC(c1ccccc1)c1ccco1)Cc1cccs1 (configuration not stated)	-7.79	-7.79*	47.0%*	i
COc1ccc(NC(=O)CC2C(=O)N(C)C(=S)N2CCc2ccc(F)cc2)cc1 (configuration not stated)	.	i	.	.
COc1ccc(-c2nc(SCC(=O)Nc3c(F)cccc3F)n[nH]2)cc1	.	i	.	.
O=C(N/N=C1\CC2CC=CC12)c1ccc(COc2ccccc2)cc1 (configuration not stated)	.	i	.	.
Cc1sc2ncn(CCn3cnc4sc(C)c(C)c4c3=O)c(=O)c2c1C	.	i	.	.
SMILES	KCNQ2 pot	KCNQ2 block	Kir21 conf inh	HEK293 Tl flux	others
CC(=O)c1ccc(OCc2cc(C(=O)NC(C)Cc3ccccn3)no2)cc1 (configuration not stated)	.	i	.	.
CC(C)CN1C(=O)/C(=C/c2cccs2)NC1=S	12.4*	i	i	321.5%*	CHO-K1 Tl ctr=-24.5;KCNQ1 pot spec=-19.4;KCNQ2 pot confirm=56.9*;Kir2-1 sel=-14.2;KCNQ2 W236L MoA=i
CN1CCN(c2nc(-c3ccccc3)c3cc(Cl)ccc3n2)CC1	.	i	60.5%*	i
CCc1ccc(OCC(=O)NC2CCCCC2)c(Br)c1	23.2*	i	i	i	CHO-K1 Tl ctr=138.3*;KCNQ1 pot spec=-15.6;KCNQ2 pot confirm=72.2*;Kir2-1 sel=-43.7;KCNQ2 W236L MoA=i
CC1CCN(C(=O)COc2ccc3ccccc3c2Br)CC1	16.2*	i	i	i	CHO-K1 Tl ctr=-0.8;KCNQ1 pot spec=-10.9;KCNQ2 pot confirm=31.7*;Kir2-1 sel=-38.3;KCNQ2 W236L MoA=i
Cc1cc(OC(C)C(=O)NNC(=O)Nc2ccc(F)cc2F)cc(C)c1Cl (configuration not stated)	7.5*	i	i	i	CHO-K1 Tl ctr=-4.2;KCNQ1 pot spec=-11.2;KCNQ2 pot confirm=-2.9;Kir2-1 sel=-28.9;KCNQ2 W236L MoA=i
CN(C)C(CNC(=O)CCc1nc2cc(Cl)ccc2n(Cc2ccccc2)c1=O)c1ccccc1 (configuration not stated)	.	i	74.5%*	i
c1ccc(-c2nc(NCCCN3CCOCC3)c3ccccc3n2)cc1	0.42	i	.	.
O=C(CN1CCC(Cc2ccccc2)CC1)Nc1ccc2c(c1)OCCO2	5.47*	i	.	.	CHO-K1 Tl ctr=-6.4;KCNQ1 pot spec=-17.3;KCNQ2 pot confirm=0.3*;Kir2-1 sel=-55.4;KCNQ2 W236L MoA=i
CCOc1cc([N+](=O)[O-])cc(/C=C2/NC(=O)N(Cc3ccccc3F)C2=O)c1O	0.28	i	.	.
O=C(CCN1C(=O)/C(=C/c2ccccc2F)SC1=S)N[C@@H](CO)Cc1ccccc1	.	i	.	.
CCc1nc(N(CC)CC)c2oc3ccccc3c2n1	.	i	.	.
COc1ccccc1S(=O)(=O)Cc1ccc(C(=O)N2CCN(c3ccccc3)CC2)o1	.	i	.	.
CCC(=O)N(CCC(c1ccco1)C(C)C)Cc1ccccc1 (configuration not stated)	.	i	50.0%*	68.5%*
O=C1CSC(c2ccccc2F)N1c1cc(Cl)ccc1O (configuration not stated)	1.04	i	i	i
Cc1nc(=S)n(-c2ccccc2)[nH]1	.	i	.	.
CSCc1nc2sc(C(=O)Nc3nc(C)cs3)c(C)c2c(=O)[nH]1	.	i	.	.
Cc1ccc(C(=O)Nc2ccncc2)cc1S(=O)(=O)N1CCOCC1	.	i	.	.
CC(C)C[C@H]1CN=C(Nc2ccccc2)N1CCCC1CCCC1	.	i	.	.
Cc1ccc(/C(N)=N/OC(=O)Cc2ccccc2)cc1	.	i	.	.
CN(C(=O)COc1cc(=O)n(C)c2ccccc12)c1ccc(Cl)cc1	.	i	.	.
CC1Oc2cc3oc4c(O)c(O)ccc4c(=O)c3c(O)c2C1(C)C (configuration not stated)	5.39*	i	i	i	CHO-K1 Tl ctr=-2.2;KCNQ1 pot spec=-12.0;KCNQ2 pot confirm=-13.7;Kir2-1 sel=-18.4
